The campaign covered roughly 2,300 compounds. About 350 (15%) were called active. No rule for the calls is given here. Not all results are given here. Measured potencies and affinities stand elsewhere.
Assay: HepG2 cell cytotoxicity, dose response, cytotoxicity control for non-replicating M. tuberculosis project (AID 489018);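 also: HepG2 human liver cells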
Settings: series mostly up to 20 µM
For `CCCCCn1nnc2c(=O)oc3ccccc3c21`, the outcome was “inactive”.
In the case of `Cc1cc(=O)[nH]c(-n2nc(C)cc2C)n1`, the outcome is reported as “inactive”.
With `O=C(Nc1ccc(-c2nc3ccccc3c(=O)o2)cc1)c1ccco1` the outcome was “inactive”.
With `COc1ccc(C(C)NC(=O)CCc2ccccc2)cc1` (stereo not given) the outcome was “inactive”.
With `CC(C)Oc1ccc(CNC(=O)Oc2ccccc2)cc1` the outcome was “inactive”.
With `Cc1cc(OCCOCCNCc2ccccc2)ccc1C(C)C` the outcome was “inactive”.
In the case of `COc1ccc(C(O)CNc2ccc(C)cc2)cc1` (stereo not given), the outcome is reported as “inactive”.
With `Cn1c(CNc2ccccc2O)nc2ccccc21` the outcome was “inactive”.
With `CCCCN1CCC(O)(c2ccccc2)C(C(=O)c2ccccc2)C1` (stereo not given) the outcome was “inactive”.
In the case of `O=C(Nc1ccccc1F)c1ccc([N+](=O)[O-])s1`, the outcome is reported as “inactive”.
For `CCOc1ccc(OCc2ccc(C(=O)OCc3ccccn3)o2)cc1`, the outcome was “inactive”.
With `Cc1ccc(-c2nc3ccccn3c2Nc2ccccc2)o1` the outcome was “inactive”.
With `CCc1ccc(NC(=O)C(=O)NNC(=O)c2cccc(OC)c2)cc1` the outcome was “inactive”.
In the case of `Cc1ccc(NCCC(=O)c2cccs2)cc1`, the outcome is reported as “inactive”.
For `CC1(C(=O)OCC(=O)Nc2nnc(-c3ccccc3)o2)CC1(Cl)Cl` (stereo not given), the outcome was “inactive”.
For `O=C(COc1ccc(Cl)cc1)Nc1ccc(Cl)cn1`, the outcome was “inactive”.
In the case of `Cn1c(=O)c(Oc2ccc(Cl)cc2)c(O)c2ccccc21`, the outcome is reported as “inactive”.
With `CC1CCCN(CCCOc2ccc([N+](=O)[O-])cc2)C1` (stereo not given) the outcome was “inactive”.
In the case of `Cc1ccccc1OCCNc1cc(N2CC(C)NC(C)C2)ccc1[N+](=O)[O-]` (stereo not given), the outcome is reported as “inactive”.
In the case of `CCOc1ccc(-c2cc(CCCC(=O)NCCC(C)C)no2)cc1`, the outcome is reported as “inactive”.
With `Cc1ccc(C2=N/C(=C\c3cccnc3)C(=O)O2)cc1` the outcome was “inactive”.
With `O=C1OC(/C=C/c2ccccc2)=NC/1=C\c1cccnc1` the outcome was “inactive”.
In the case of `COc1ccc(-c2cc(=O)oc(-c3cccc(C)c3)n2)cc1`, the outcome is reported as “inactive”.
With `O=C(CCC1CCCC1)Nc1ccc(Br)cn1` the outcome was “inactive”.
With `Cc1cc(C)n(-c2nc(NCCCO)c3c4c(sc3n2)CCCC4)n1` the outcome was “inactive”.
With `CCOC(=O)c1sc2nc(CSc3ccccc3)nc(NCCN(C)C)c2c1C` the outcome was “inactive”.
For `CC1=C/C(=N\OS(=O)(=O)c2ccccc2)C(C)=CC1=O`, the outcome was “inactive”.
For `O=C1CSC(=S)N1Cc1cccnc1`, the outcome was “inactive”.
In the case of `O=C(OCn1nnc2ccccc2c1=O)c1ccc(Br)o1`, the outcome is reported as “inactive”.
For `COc1cccc(C(=O)OCn2nnc3ccccc3c2=O)c1OC`, the outcome was “inactive”.
In the case of `c1ccc(-c2nc3c(ccc4ccccc43)[nH]2)nc1`, the outcome is reported as “inactive”.
In the case of `O=[N+]([O-])c1ccc(-c2nc3ccc([N+](=O)[O-])cc3[nH]2)cc1`, the outcome is reported as “inactive”.
In the case of `CCOC(=O)CNCCC(=O)c1ccc(Br)cc1`, the outcome is reported as “inactive”.
In the case of `COc1cc(OC)c2c(OC)cccc2n1`, the outcome is reported as “inactive”.
For `CCN1CCN(c2ccc(S(=O)(=O)N3CCCCC3)cc2NC(=O)c2ccc([N+](=O)[O-])s2)CC1`, the outcome was “inactive”.
For `C/C(=N/NC(=O)c1cc2ccccc2cc1O)C1C(=O)c2ccccc2C1=O`, the outcome was “inactive”.
For `CCN(CC)c1ccc2cc(C(=O)NCc3ccc(F)cc3)c(=N)oc2c1`, the outcome was “inactive”.
In the case of `COCCSc1nnc(NC(=O)CCS(=O)(=O)Cc2ccccc2)s1`, the outcome is reported as “inactive”.
For `CCC(C)n1nnc2c(=O)oc3ccccc3c21` (stereo not given), the outcome was “inactive”.
With `O=C(Nc1ncc([N+](=O)[O-])s1)c1cccs1` the outcome was “inactive”.

— PubChem BioAssay AID489018 (Southern Research Specialized Biocontainment Screening …, 2010)
